Measured values reported in PubChem BioAssay AID1159580 (chemical genetic matrix, 2015).
“And” between values parts separate entries of the source, which are not always exact repeats. Equal entries are not always repeated. Out of some 5,500 compounds screened, about 2,000 (36%) were called active. Roughly 18% stayed inconclusive and do not appear here. Rule as the data show it: active = normalized growth mostly below about 0.91 (no sharp cut-off); inconclusive = no clear call, values can overlap the other calls; inactive = mostly above about 0.92. This is one part of the list.

Assay: chemical genetic growth profiling, strain panel (AID 1159580);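 also: tested at 20 µM; growth read once vehicle control cultures reached saturation at 30 °C; 1 = growth at the plate median or of vehicle wells; lower values mean less growth of the strain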
Details: S. cerevisiae deletion strains, growth OD

Measured: normalized growth

C=C(C)C1CNC(C(=O)O)C1CC(=O)O (stereo unspecified)
inactive: locus YAL013W, strain DEP1, stronger effect = lower value 1.01 | locus YAL021C, strain ccr4, stronger effect = lower value 0.995 | locus YAL026C, strain drs2, stronger effect = lower value 0.996 | locus YAL030W, strain snc1, stronger effect = lower value 0.99 | locus YBL061C, strain skt5, stronger effect = lower value 0.992 | locus YBR009C, strain hhf1, stronger effect = lower value 0.987 | locus YBR021W, strain FUR4, stronger effect = lower value 0.986 | locus YBR023C, strain chs3, stronger effect = lower value 0.987 | locus YBR171W, strain sec66, stronger effect = lower value 0.986 | locus YBR229C, strain ROT2, stronger effect = lower value 1.01 | locus YBR231C, strain swc5, stronger effect = lower value 1 | locus YBR279W, strain paf1, stronger effect = lower value 0.997 | locus YCL011C, strain gbp2, stronger effect = lower value 0.985 | locus YCL016C, strain dcc1, stronger effect = lower value 0.998 | locus YCL029C, strain bik1, stronger effect = lower value 1.03 | locus YCL061C, strain MRC1, stronger effect = lower value 0.999 | locus YCL069W, strain vba3, stronger effect = lower value 0.995 | locus YCR088W, strain abp1, stronger effect = lower value 0.988 | locus YDL005C, strain med2, stronger effect = lower value 0.984 | locus YDL035C, strain GPR1, stronger effect = lower value 1.03 | locus YDL040C, strain nat1, stronger effect = lower value 0.986 | locus YDL074C, strain BRE1, stronger effect = lower value 1.03 | locus YDL101C, strain DUN1, stronger effect = lower value 1.02 | locus YDL185W, strain tfp1, stronger effect = lower value 1.04 | locus YDL192W, strain arf1, stronger effect = lower value 1.02 | locus YDR001C, strain nth1, stronger effect = lower value 0.99 | locus YDR069C, strain doa4, stronger effect = lower value 0.981 | locus YDR101C, strain arx1, stronger effect = lower value 1.01 | locus YDR137W, strain rgp1, stronger effect = lower value 0.972 | locus YDR150W, strain NUM1, stronger effect = lower value 1.01 | locus YDR159W, strain sac3, stronger effect = lower value 0.985 | locus YDR162C, strain NBP2, stronger effect = lower value 1.05 | locus YDR195W, strain ref2 0.967 | locus YDR297W, strain sur2, stronger effect = lower value 0.993 | locus YDR318W, strain mcm21, stronger effect = lower value 1.01 | locus YDR334W, strain swr1, stronger effect = lower value 0.992 | locus YDR335W, strain msn5, stronger effect = lower value 0.994 | locus YDR388W, stronger effect = lower value 1.01 | locus YDR392W, strain spt3, stronger effect = lower value 0.947 | locus YDR502C, strain sam2, stronger effect = lower value 1.03 | locus YEL003W, strain gim4, stronger effect = lower value 0.999 | locus YEL037C, strain rad23, stronger effect = lower value 0.988 | locus YEL061C, strain CIN8 (second series), stronger effect = lower value 0.986 | locus YEL061C, strain CIN8, stronger effect = lower value 1 | locus YER015W, strain faa2, stronger effect = lower value 0.993 | locus YER016W, strain bim1, stronger effect = lower value 0.978 | locus YER110C, stronger effect = lower value 1.02 | locus YER111C, strain swi4, stronger effect = lower value 0.996 | locus YER155C, strain BEM2 (second series), stronger effect = lower value 0.989 | locus YER155C, strain BEM2, stronger effect = lower value 0.99 | locus YER167W, strain BCK2, stronger effect = lower value 1.01 | locus YFR010W, strain ubp6, stronger effect = lower value 0.996 | locus YGL078C, strain dbp3, stronger effect = lower value 1.02 | locus YGL086W, strain mad1, stronger effect = lower value 1.02 | locus YGL167C, strain pmr1, stronger effect = lower value 0.996 | locus YGL173C, strain kem1, stronger effect = lower value 0.983 | locus YGL227W, strain vid30, stronger effect = lower value 0.989 | locus YGL240W, strain doc1, stronger effect = lower value 1.01 | locus YGL248W, strain PDE1, stronger effect = lower value 1.01 | locus YGL253W, strain hxk2, stronger effect = lower value 1 | locus YGR135W, strain pre9, stronger effect = lower value 1.03 | locus YGR252W, strain gcn5, stronger effect = lower value 1.07 | locus YHR013C, strain ard1, stronger effect = lower value 0.984 | locus YHR027C, strain rpn1, stronger effect = lower value 0.989 | locus YHR030C, strain SLT2, stronger effect = lower value 1.01 and 0.998 | locus YHR079C, strain IRE1 (second series), stronger effect = lower value 1.02 | locus YHR079C, strain IRE1, stronger effect = lower value 0.987 | locus YHR094C, strain hxt1, stronger effect = lower value 1.03 | locus YHR129C, strain ARP1, stronger effect = lower value 1.02 | locus YHR142W, strain chs7, stronger effect = lower value 0.988 | locus YHR200W, strain rpn10, stronger effect = lower value 1.01 | locus YIL066C, strain RNR3, stronger effect = lower value 1.04 | locus YIL073C, strain SPO22, stronger effect = lower value 1.07 | locus YIL125W, strain kgd1, stronger effect = lower value 1.02 | locus YIR030C, strain dcg1, stronger effect = lower value 1.02 | locus YJL092W, strain hpr5, stronger effect = lower value 0.989 | locus YJL095W, strain BCK1 (second series), stronger effect = lower value 0.99 | locus YJL095W, strain BCK1, stronger effect = lower value 1.05 and 0.992 | locus YJL115W, strain asf1, stronger effect = lower value 0.98 | locus YJL129C, strain trk1, stronger effect = lower value 1 | locus YJL134W, strain LCB3, stronger effect = lower value 1.01 | locus YJL154C, strain vps35, stronger effect = lower value 0.99 | locus YJL164C, strain tpk1, stronger effect = lower value 0.999 | locus YJL166W, strain qcr8, stronger effect = lower value 0.996 | locus YJL168C, strain set2, stronger effect = lower value 1.01 | locus YJL187C, strain SWE1 (second series), stronger effect = lower value 1.03 | locus YJL187C, strain SWE1, stronger effect = lower value 0.998 | locus YJR043C, strain POL32, stronger effect = lower value 1.02 | locus YJR066W, strain TOR1, stronger effect = lower value 0.931 | locus YJR075W, strain HOC1, stronger effect = lower value 1.03 | locus YKL009W, strain mrt4, stronger effect = lower value 1.03 | locus YKL068W, stronger effect = lower value 1.02 | locus YKL085W, strain MDH1 (second series), stronger effect = lower value 1.01 | locus YKL085W, strain MDH1, stronger effect = lower value 1.01 | locus YKL160W, strain elf1, stronger effect = lower value 1 | locus YKR001C, strain vps1, stronger effect = lower value 1.03 | locus YKR026C, strain gcn3, stronger effect = lower value 0.971 | locus YKR091W, strain srl3, stronger effect = lower value 0.999 | locus YLL001W, strain dnm1, stronger effect = lower value 0.994 | locus YLL026W, stronger effect = lower value 1 | locus YLL041C, strain sdh2, stronger effect = lower value 0.996 | locus YLR027C, strain aat2, stronger effect = lower value 0.992 | locus YLR039C, strain RIC1, stronger effect = lower value 1.11 | locus YLR058C, strain SHM2, stronger effect = lower value 1.02 | locus YLR102C, strain apc9, stronger effect = lower value 1.01 | locus YLR113W, strain HOG1, stronger effect = lower value 0.987 | locus YLR221C, strain rsa3, stronger effect = lower value 0.998 | locus YLR258W, strain gsy2, stronger effect = lower value 0.988 | locus YLR262C, strain YPT6 (second series), stronger effect = lower value 0.991 | locus YLR262C, strain YPT6, stronger effect = lower value 1.09 | locus YLR268W, strain sec22, stronger effect = lower value 1.02 | locus YLR320W, strain mms22, stronger effect = lower value 0.991 | locus YLR330W, strain CHS5, stronger effect = lower value 1.01 | locus YLR342W, strain FKS1 (second series), stronger effect = lower value 1.04 | locus YLR342W, strain FKS1, stronger effect = lower value 0.987 | locus YLR357W, strain rsc2, stronger effect = lower value 0.975 | locus YLR370C, strain arc18, stronger effect = lower value 0.986 | locus YLR371W, strain rom2, stronger effect = lower value 0.995 | locus YLR384C, strain iki3, stronger effect = lower value 0.97 | locus YLR418C, strain cdc73, stronger effect = lower value 1.03 | locus YML016C, strain PPZ1, stronger effect = lower value 1.02 | locus YML032C, strain rad52, stronger effect = lower value 1.03 | locus YML120C, strain ndi1, stronger effect = lower value 1 | locus YML124C, strain tub3, stronger effect = lower value 1.02 | locus YMR058W, strain fet3, stronger effect = lower value 0.993 | locus YMR078C, strain ctf18, stronger effect = lower value 1.03 | locus YMR125W, strain sto1, stronger effect = lower value 0.97 | locus YMR129W, stronger effect = lower value 1 | locus YMR205C, strain PFK2, stronger effect = lower value 0.962 | locus YMR223W, strain ubp8, stronger effect = lower value 1.02 | locus YMR231W, strain pep5, stronger effect = lower value 0.989 | locus YMR307W, strain GAS1, stronger effect = lower value 1.07 | locus YNL067W, strain RPL9B, stronger effect = lower value 1.02 | locus YNL071W, strain lat1, stronger effect = lower value 0.999 | locus YNL153C, strain GIM3, stronger effect = lower value 1.02 | locus YNL183C, strain NPR1, stronger effect = lower value 0.909 | locus YNL209W, strain ssb2, stronger effect = lower value 0.991 | locus YNL233W, strain BNI4, stronger effect = lower value 1.03 | locus YNL248C, strain rpa49, stronger effect = lower value 1.01 | locus YNL250W, strain rad50, stronger effect = lower value 1.03 | locus YNL271C, strain bni1, stronger effect = lower value 1.02 | locus YNL298W, strain CLA4, stronger effect = lower value 1.02 | locus YNL307C, strain MCK1, stronger effect = lower value 1.02 | locus YNL322C, strain KRE1 (second series), stronger effect = lower value 0.991 | locus YNL322C, strain KRE1, stronger effect = lower value 1 | locus YNR049C, strain mso1, stronger effect = lower value 0.986 | locus YNR052C, strain pop2, stronger effect = lower value 1.01 | locus YOL006C, strain TOP1, stronger effect = lower value 1.14 | locus YOL012C, strain htz1 0.909 | locus YOL147C, strain pex11, stronger effect = lower value 1.01 | locus YOR001W, strain rrp6, stronger effect = lower value 1.01 | locus YOR061W, strain CKA2, stronger effect = lower value 1.01 | locus YOR069W, strain VPS5, stronger effect = lower value 1.01 | locus YOR070C, strain gyp1, stronger effect = lower value 0.985 | locus YOR080W, strain dia2, stronger effect = lower value 0.983 | locus YOR083W, strain WHI5, stronger effect = lower value 1 | locus YOR106W, strain vam3, stronger effect = lower value 1.02 | locus YOR136W, strain idh2, stronger effect = lower value 1.02 | locus YOR144C, strain elg1, stronger effect = lower value 1 | locus YOR184W, strain ser1, stronger effect = lower value 1.02 | locus YOR231W, strain MKK1, stronger effect = lower value 0.992 | locus YOR265W, strain rbl2, stronger effect = lower value 0.994 | locus YOR270C, strain vph1, stronger effect = lower value 1.02 | locus YOR290C, strain snf2, stronger effect = lower value 1 | locus YOR316C, strain cot1, stronger effect = lower value 1 | locus YPL051W, strain arl3, stronger effect = lower value 0.998 | locus YPL055C, strain LGE1, stronger effect = lower value 1.03 | locus YPL078C, strain atp4, stronger effect = lower value 1.01 | locus YPL106C, strain sse1, stronger effect = lower value 0.978 | locus YPL240C, strain hsp82, stronger effect = lower value 0.997 | locus YPL256C, strain CLN2, stronger effect = lower value 0.977 | locus YPR119W, strain clb2, stronger effect = lower value 1 | locus YPR141C, strain kar3, stronger effect = lower value 1.03 | locus YPR163C, strain tif3, stronger effect = lower value 1.02 | locus YPR167C, strain met16, stronger effect = lower value 1.02 | strain wtn01, stronger effect = lower value 1.02
